We go through eight molecules from PubChem BioAssay (NCI).

The structures appear in SMILES notation. The panel holds about 83,000 compounds, 20% with a hit somewhere; the sample as a whole holds those more often.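 Interpretation: 100, growth as untreated; towards 0, rising growth inhibition; 0, no net growth; 0 to -100, cell death. Compounds scoring below 10 were considered active.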 Unmarked numbers belong to inactive results. Active and inactive are the calls of the source.

Holding throughout (assay): NCI-60 one-dose screen, 48 h (100 = growth as untreated, 0 = no growth, -100 = all killed)
Common to all, as to conditions: 10 µM

The test system of assay [1] is NCI-H23 lung.
The subject of assay [2] is NCI-H226 lung.
Assay [3] concerns NCI-H322M lung.
For assay [4], the system named is HOP-62 NSCLC.
The test system of assay [5] is NCI-H460 lung.
Assay [6] relates to NCI-H522 lung.
Assay [7] has as its system A549/ATCC NSCLC.
Assay [8] relates to 786-0 renal.
Assay [9] has as its system COLO 205 colon.
The test system of assay [10] is DU-145 prostate.
Assay [11] deals with K-562 leukemia.
For assay [12], the system named is MDA-MB-231 breast.
The test system of assay [13] is RXF 393 renal.
Assay [14] concerns SF-268 CNS.
The test system of assay [15] is SF-295 CNS.
In assay [16] the test system is SF-539 CNS.
Assay [17] has as its system UACC-257 melanoma.
Assay [18] concerns M14 melanoma.
The subject of assay [19] is HCT-15 colon.
Assay [20] has as its system MALME-3M melanoma.

`COc1cc2c(cc1OC)N(CCO)C1=C(C(=O)OC1)C2c1ccc(Cl)c(Cl)c1` (configuration not stated): the growth in [1] was 104%; in [2], 103%; in assay [3], 95.2%; in assay [4] it was 98%; in [5], 104%; in assay [6], 77.4%. The growth in assay [7] was 98.6%; in assay [8], 93.5%; in [9], 116%; in assay [10] it was 109%; in assay [11], 88.7%; in assay [12], 96.8%. Besides, the growth is 97.8% in assay [13]; 100% in assay [14]; 103% in assay [15]; 99.3% in [16]; 103% in assay [17]; 112% in [18]. Further, the growth in assay [19] is 98.2%.
`CCN(CC)CCC(=O)Nc1cccc2c1C(=O)c1c(c(O)c3ccccc3c1O)C2=O`: the growth in assay [1] is 62%; in assay [2], 29%; in assay [3], 56.7%; in assay [4] it was 47.9%; in assay [5], 15.5%; in assay [6], 46.4%. Moreover, the growth was 33.7% in assay [7]; 4.91% (active) in assay [8]; 51.3% in assay [9]; 51.2% in [10]; 23.3% in assay [11]; 61.6% in assay [20]. Moreover, the growth in [13] was 58.4%; in assay [14], 56.9%; in assay [15] it was 25.7%; in assay [16], 38%; in assay [17] it was 85.6%; in assay [18], 70.8%. For the same molecule, the growth in assay [19] was 51.9%.
As for `ClC(Cl)(Cl)c1nc2nccnc2[nH]1`, the growth in assay [1] was 108%; in assay [2], 98.6%; in assay [3], 90%; in assay [4], 102%; in assay [5], 102%; in assay [6], 95.4%. For the same molecule, the growth in assay [7] is 101%; in assay [8] it was 103%; in assay [9], 114%; in assay [10] it was 112%; in assay [11], 101%; in [20] it was 102%. Further, the growth in [13] is 111%; in assay [14], 113%; in assay [15], 78.9%; in assay [16] it was 99.6%; in [17], 108%; in assay [18], 103%. The growth in assay [19] was 103%.
For the molecule `COC(=O)c1ccc(=O)oc1`, the growth in [1] was 93%; in assay [2] it was 101%; in assay [3] it was 106%; in assay [4] it was 96.1%; in [5] it was 110%; in [6] it was 99.9%. Also, the growth in assay [7] was 101%; in assay [8], 99.4%; in [9] it was 119%; in assay [10] it was 114%; in assay [11] it was 86.8%; in [20], 101%. The growth is 98.1% in assay [12]; 104% in [14]; 102% in assay [15]; 95.8% in [16]; 100% in assay [17]; 101% in assay [18]. Moreover, in assay [19], the growth is 97.8%.
For the molecule `COc1cc(-c2cc(C(=O)N3CCN(C(=O)c4ccccc4NCc4cccs4)CC3)nc3cc(-c4ccccc4)nn23)cc(OC)c1OC`, the growth in assay [1] is 85.6%; in assay [2], 78.7%; in assay [3] it was 72.1%; in assay [4], 87.5%; in [5], 38.4%; in assay [6], 18.6%. Further, the growth is 50.7% in [7]; 85.2% in assay [8]; 56.1% in [9]; 81.7% in [10]; 31.4% in [11]; 90.1% in assay [12]. Moreover, the growth in assay [13] is 62.3%; in assay [14], 90.8%; in [15], 105%; in assay [16], 98.5%; in assay [17], 76.4%; in assay [18], 70.9%. The growth in assay [19] is 55.4%.
On to `CCCCN(CCCC)CCCCCCCCC(O)c1cc2ccccc2c2ccccc12` (configuration not stated), for which the growth was 40.8% in [1]; 80.2% in [2]; 84.5% in assay [3]; 76.7% in assay [4]; 54.2% in [5]; 39.1% in assay [6]. Besides, the growth was 56.8% in assay [7]; 67.3% in assay [8]; 44.1% in assay [9]; 69.7% in assay [10]; 22.6% in [11]; 76.8% in assay [20]. For the same molecule, the growth is 56.2% in assay [12]; 65.9% in assay [14]; 77.5% in assay [15]; 74.6% in [16]; 91.4% in assay [17]; 45.7% in assay [18]. Moreover, in assay [19], the growth was 34.6%.
As to `COc1ccc2c(c1)N(CCO)C1=C(C(=O)OC1)C2c1ccccc1` (configuration not stated), the growth in [1] is 35.1%; in assay [2], 36.3%; in assay [3], 41.7%; in assay [4], 24%; in [5], 9.29% (active); in assay [6], -24.9% (active). Also, the growth in assay [7] is 46.6%; in assay [8], 37.9%; in assay [9], 8.42% (active); in assay [10], 16.4%; in [11], 16.3%; in [12] it was 63.4%. The growth in assay [13] is 2.16% (active); in [14] it was 51.2%; in [15], -11.6% (active); in assay [16], 2.74% (active); in [17], 55%; in [18], 7.89% (active). Also, the growth in [19] was 22.4%.
Regarding `O=C(Nc1ccncc1)C(=O)c1cn(S(=O)(=O)c2cccc3ccccc23)c2ccccc12`, the growth in assay [1] was 62.1%; in assay [2], 76.8%; in [3], 86%; in assay [4], 95.1%; in assay [5], 85.7%; in assay [6] it was 48%. Further, the growth in [7] is 77.8%; in assay [8], 77.5%; in assay [9], 101%; in [10] it was 95.1%; in assay [11], 18.9%; in assay [12] it was 74.6%. In addition, the growth in assay [13] was 89.7%; in assay [14], 107%; in assay [15], 52%; in assay [16], 92.7%; in [17] it was 89%; in assay [18], 82.7%. Moreover, the growth in assay [19] was 65.7%.
